Screening results deposited in PubChem by The Scripps Research Institute Molecular Screening Center.
Rows were chosen to be rich in hits. Some 3.4% of all compounds tested hit in one or more screens of this group.
FBW7 act: human FBW7 E3 ligase activation, primary screen; AlphaScreen FBW7–phospho-cyclin E peptide binding, activator screen; normalized activity (activation), % at 26.1 µM; actives 0.13% (n = 650,000); AID 1259310; in the data active = normalized activity above about 1.9%;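 note: purified mutant Fbw7 with reduced substrate affinity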
MITF inh: inhibitors of human MITF; O75030; AlphaScreen MITF homodimerization, bead proximity signal; inhibition, % at 2.6 µM; actives 0.91% (n = 650,000); AID 1259374; in the data active = inhibition above about 50%
GPR151 activ: activators of human GPR151 | Q8TDV0 | PathHunter beta-arrestin GPR151 cells, luminescence | activation, % at 11.2 µM | actives 1% (n = 650,000); in the data active = activation above about 4.9%
Target sequence (Q8TDV0 whole entry, looked up): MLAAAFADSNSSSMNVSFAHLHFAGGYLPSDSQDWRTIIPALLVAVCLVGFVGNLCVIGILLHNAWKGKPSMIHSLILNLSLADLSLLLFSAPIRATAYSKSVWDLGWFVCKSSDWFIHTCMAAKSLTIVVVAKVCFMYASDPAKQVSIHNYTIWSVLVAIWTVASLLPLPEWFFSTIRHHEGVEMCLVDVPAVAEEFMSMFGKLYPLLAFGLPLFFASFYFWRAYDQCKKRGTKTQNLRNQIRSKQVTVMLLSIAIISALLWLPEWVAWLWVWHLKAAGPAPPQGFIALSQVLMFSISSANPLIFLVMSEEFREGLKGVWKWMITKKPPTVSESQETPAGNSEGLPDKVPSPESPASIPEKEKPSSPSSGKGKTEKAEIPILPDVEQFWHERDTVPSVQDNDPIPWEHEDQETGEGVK
TEAD-YAP block: TEAD-YAP interaction inhibition | actives 1.4% (n = 640,000) | inhibition, % at 9.12 µM | HEK-TIYL cells, TEAD-Gal4/YAP UAS-luciferase luminescence | AID 1259422; in the data active = inhibition above about 32%
GPR151 confirm: human GPR151 activation, confirmation screen; shares compounds with GPR151 activ; GPR151 PathHunter beta-arrestin cells, luminescence, 90 min; % of EA-reagent control over plate median; activation, % at 11.2 µM; 6,700 tested, under 10 active; AID 1508609;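 active = mean percent activation across replicates above the confirmation screen cutoff of 4.91%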
GPR119 counter: activates human GPR119 in a GPR151 counter-screen. AID 1508611. GPR119 PathHunter beta-arrestin cells, luminescence, 90 min; 0 = compound-well median, 100 = enzyme-acceptor control. activation, % at 11.2 µM. actives 0.3% (n = 6,700). shares compounds with GPR151 activ;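 active = mean percent activation in the counterscreen above 29.09%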;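 note: counterscreen on off-target GPR119 to flag nonselective hits from the GPR151 activator screen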
Numbers stand for hits; 0 = inactive; - = no result shown.

SMILES	FBW7 act	MITF inh	GPR151 activ	TEAD-YAP block	GPR151 confirm	GPR119 counter
O=S(=O)(Nc1ccccc1)c1ccc(NS(=O)(=O)c2c(F)cccc2F)cc1	0	0	5.2	0	0	0
Cc1c(C(=O)Nc2nc3ccccc3s2)sc2ncn(CC(=O)N3CC(C)CC(C)C3)c(=O)c12 (centres undefined)	0	0	0	0	-	-
Fc1ccc2nc(N3CCN(c4nc5ccccc5s4)CC3)sc2c1	0	0	15	0	0	0
O=C(CCN1C(=O)/C(=C\c2cccs2)SC1=S)N1CCCC1	0	0	6.0	0	0	0
Cc1cc(C)n(C(=O)CSc2ccc(Cl)cc2)n1	0	0	7.8	0	0	0
Cn1cnnc1Sc1ccc(C(=O)Nc2ccc(F)c(F)c2F)cc1[N+](=O)[O-]	0	0	0	0	-	-
Cc1onc(-c2ccccc2)c1C(=O)N1CCN(c2ccc([N+](=O)[O-])c(N3CCOCC3)c2)CC1	0	0	0	0	-	-
CCOCCn1c(=NC(=O)c2ccco2)sc2cc(C)ccc21	0	0	5.8	0	0	0
CC(=O)C1=C(O)C(=O)N(CCNCCO)C1c1ccc(Cl)cc1 (centres undefined)	0	0	0	0	-	-
CCN(CC)c1nc(C)nc2sc(C(=O)Nc3ccc(Oc4ccccc4)cc3)c(C)c12	0	0	0	0	-	-
COc1ccc(NC(=O)CC(C)S(=O)(=O)c2ccc3c(c2)OCC(=O)N3)cc1OC (centres undefined)	0	0	9.6	0	0	0
COC(=O)c1ccccc1NC(=O)C(C)C	0	0	5.3	0	0	0
NC(=O)c1c(NC(=O)CCSc2ccc(F)cc2)sc2c1CCCC2	0	0	7.1	0	0	0
COc1cccc(C(=O)NC(c2ccccc2)c2cc(Cl)c3cccnc3c2O)c1 (centres undefined)	0	0	0	0	-	-
C=CCN(CC=C)CCOc1ccc(C)cc1OC	0	0	0	0	-	-
COC(=O)c1ccc(C(=O)Nc2nnc(-c3ccc4c(c3)CCCC4)o2)cc1	0	0	6.0	0	0	0
Cc1ccccc1N(CC(=O)NC(C)(C)C)C(=O)CCC(=O)Nc1nccs1	0	0	5.7	0	0	0
CCC1C(=O)NCCN1Cc1ccc2c(c1)CN(Cc1cccc(C)n1)CCO2 (centres undefined)	0	0	5.4	0	0	0
N#C/C(=C\c1ccc(-c2ccc(F)cc2)o1)C(=O)NCC1CCCO1 (centres undefined)	0	0	5.5	0	0	0
COc1cc(C(=O)OCC(=O)NC(C)C)c([N+](=O)[O-])cc1OC	0	0	0	0	-	-
CCN(CC)c1ccc2cc(C(=O)Nc3ccc(C)cc3)c(=O)oc2c1	0	0	0	0	-	-
COc1ccc(/C=N/n2cnnc2)cc1COc1ccccc1F	0	0	0	0	-	-
Clc1nc(N2CCOCC2)nc(N(c2ccccc2)c2ccccc2)n1	0	0	0	0	-	-
CCc1ccc(C2CC(c3ccc(Cl)cc3)n3nnnc3N2)cc1 (centres undefined)	0	0	0	0	-	-
COc1ccc(N(CC(=O)NC2CCCC2)S(C)(=O)=O)c(OC)c1	0	0	0	0	-	-
SMILES	FBW7 act	MITF inh	GPR151 activ	TEAD-YAP block	GPR151 confirm	GPR119 counter
O=C(C1CCC1)N1CCOc2ccc(CN3CCN(c4ccccn4)CC3)cc2C1	0	0	0	0	-	-
Cn1c(SCC(=O)N2CCc3ccccc32)ncc(C(=O)Nc2ccc(F)cc2)c1=O	0	0	0	0	-	-
CCCCOc1nc2ccccc2nc1C(C#N)C(=O)OCC (centres undefined)	0	0	5.3	0	0	0
CCN(CC)c1ccc(C(=O)Nc2nc3c(s2)C(=O)CC(C)(C)C3)cc1	0	0	5.2	0	0	0
CCOC(=O)Cn1cc(C=O)c2ccccc21	0	0	0	0	-	-
COc1ccccc1CN[C@H]1C[C@H]2C(=O)N[C@@H](CC(C)C)C(=O)N2C1	0	0	6.1	0	0	0
COc1ccc2c(c1)CC(C(=O)Nc1ccc(-c3ccnc(N)n3)cc1O)CO2 (centres undefined)	0	0	0	0	-	-
CCOc1ccc(CC(=O)NC(CC(C)C)c2nc3cccnc3n2C)cc1 (centres undefined)	0	0	0	0	-	-
CN1CCOc2cc(S(=O)(=O)Nc3ccccc3F)ccc21	0	0	16	0	0	0
COc1cc2nc(C)[nH]c2cc1OC	0	0	0	0	-	-
Cc1nnc(SCC(=O)Nc2ccc(C)c([N+](=O)[O-])c2)s1	0	0	7.3	0	0	0
COc1ccc(CC2=NOC(CNC(=O)c3ccc(C#CC(C)(C)O)cc3)C2)cc1 (centres undefined)	0	0	0	0	-	-
CCN(CC)CCNC(=O)CN1CC(=O)N2CCCC2C1=O (centres undefined)	0	0	5.9	0	0	0
CCCN1CCC(NCc2ccccc2OC)CC1	0	0	0	0	-	-
O=C(Cc1ccc(F)cc1)Nc1ccc(-n2ncc3ccc(-c4nn[nH]n4)cc32)cc1	0	0	5.0	0	0	0
CC(=O)Nc1ccc(NC(=O)COc2ccc(Br)cc2C)cc1	0	0	8.7	0	0	0
CCOc1ccccc1NS(=O)(=O)c1ccc(OC)c(Cl)c1	0	0	5.5	0	0	0
COc1ccc(C2(CNC(=O)Nc3ccc(OC)c(OC)c3)CCCC2)cc1	0	0	0	0	-	-
O=C(Cn1cc(/C=C/c2nc(O)c([N+](=O)[O-])c(=O)[nH]2)c2ccccc21)Nc1ccc(F)cc1	0	0	5.5	0	0	0
COc1ccc(-c2nnc(NC(=O)c3ccc(Cl)cc3Cl)s2)cc1	0	0	0	0	-	-
FC(F)(F)c1ccc(Nc2nc(NCCOc3ccccc3)c3ncn(-c4ccsc4)c3n2)cc1	0	0	0	0	-	-
COc1cc2c(cc1OC)C(COc1ccc(F)cc1)N(C(=O)/C=C/c1cc(OC)c(OC)c(OC)c1)CC2 (centres undefined)	0	0	6.3	0	0	0
CCSc1ccccc1C(=O)Nc1ccc(S(=O)(=O)N2CCOCC2)cc1	0	0	6.5	0	0	0
O=C(Nc1ccccc1)c1ccc(N2C(=O)C3C4C=CC(C4)C3C2=O)cc1 (centres undefined)	0	0	5.0	0	0	0
c1cc(-n2cnc3c(Nc4ccc5c(c4)OCO5)nc(N4CCN(Cc5ccc6c(c5)OCO6)CC4)nc32)cs1	0	0	0	0	-	-
Cc1ccc(OCC(=O)Nc2ccc(-c3nc4ccc(C)cc4s3)cc2)cc1	0	0	0	0	-	-
O=c1oc2ccc(Br)cc2cc1-c1csc(-c2ccccc2)n1	0	0	5.2	0	0	0
COc1cccc(C(=O)NCCCc2ccc(N(C)C)cc2)c1OC	0	0	5.3	0	0	0
CCCCCCOc1ccc(-c2ncc(CCCCC)cn2)cc1	0	0	5.8	0	0	0
